PubChem BioAssay (Tox21)
Records with an inconclusive call do not appear. Where a call stands in place of a potency, no number is given. The source made the active and inactive calls. Calls come from the whole dose curve; as a rule, active = well fitted cell-killing curve with a large enough effect in the repeat runs; inconclusive = weak or mixed curves, or effect the other way; inactive = flat fitted curve, though single readings scatter.

Columns and labels:
[1] = cAMP Responsive Elements (CRE) small molecule antagonists, cell-based qHTS assay: qHTS cell viability counter screen (AID 2060913); note: nearly all actives have a fitted effect of over 40% in size
Procedure, shortened: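 CRE-bla HEK293T cells were seeded in assay medium with 10% dialyzed FBS, incubated 18 hrs at 37 C, then exposed to compounds plus 0.25 uM final NKH477 for 3 hrs. Viability was read by CellTiter-Glo luminescence after 30 min, in the same wells.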

[2] = cAMP Responsive Elements (CRE) small molecule agonists, cell-based qHTS assay: qHTS cell viability counter screen (AID 2060914);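 note: viability read after 3 h of compound exposure; nearly all actives have a fitted effect of over 50% in size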
Procedure, shortened: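 Cells are seeded and incubated 18 h, treated with compounds in DMSO for 3 h, read for the bla reporter, then given CellTiter-Glo; luminescence is measured after 30 min at room temperature.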
Potency is the fitted concentration of half-maximal effect.

Row | SMILES | Potency [1] | Potency [2]
1 | Clc1ccccn1 | inactive | inactive
2 | COc1cccc(OC)c1C(=O)N[C@@H]1C(=O)N2[C@@H]1SC(C)(C)[C@@H]2C(=O)O | inactive | inactive
3 | O=c1c(O)c(-c2ccc(O)cc2O)oc2cc(O)cc(O)c12 | inactive | inactive
4 | CC(C)OC=O | inactive | inactive
5 | CC1=NN(c2cc(Cl)c(S(=O)(=O)O)cc2Cl)C(=O)C1N=Nc1ccc(S(=O)(=O)O)cc1 (stereo not given) | inactive | 2.43 µM (active)
6 | C=CC(=O)OCCCCCCOC(=O)C=C | inactive | inactive
7 | O=Cc1ccccc1C=O | inactive | inactive
8 | CCc1cccc2c3c([nH]c12)C(CC)(CC(=O)O)OCC3 (stereo not given) | inactive | inactive
9 | CCOc1cc(OCC)c(C(C)=O)cc1OCC | inactive | inactive
10 | C=CCOC(=O)CC(C)C | inactive | inactive
11 | O=[N+]([O-])c1cc([N+](=O)[O-])c2ccc(S(=O)(=O)O)cc2c1O | inactive | inactive
12 | COC(C)CCO (stereo not given) | inactive | inactive
13 | OCc1cc(C(O)CNCCCCCCOCCCCc2ccccc2)ccc1O (stereo not given) | inactive | inactive
14 | N#CCCNCCC#N | inactive | inactive
15 | CCCCCCCCCC(=O)OC | inactive | inactive
16 | CC1=C(/C=C/C(C)=C/C=C/C(C)=C\C=O)C(C)(C)CCC1 | inactive | inactive
17 | N#CC1(O)CCCCC1 | inactive | inactive
18 | CC(C)c1ccccc1O | inactive | inactive
19 | CCCc1ccc(OCC(=O)N2CCN(C(=O)COc3ccc(CCC)cc3OC)CC2)c(OC)c1 | inactive | inactive
20 | C[C@H](N)C(=O)N[C@@H](C)C(=O)NC1[C@H]2CN(c3nc4c(cc3F)c(=O)c(C(=O)O)cn4-c3ccc(F)cc3F)C[C@@H]12 (stereo not given in full) | inactive | inactive
21 | Cc1cc(=O)oc2cc(O)ccc12 | inactive | inactive
22 | O=C(O)CCCCCCCCCC(=O)O | inactive | inactive
23 | O=C1CC(c2ccc(Cl)cc2)CC(=O)N1 | inactive | inactive
24 | O=C(O)c1snc(Cl)c1Cl | inactive | inactive
25 | Cc1cccc(N(C)C(=S)Oc2ccc3ccccc3c2)c1 | inactive | inactive
26 | CC(=O)Oc1cccc(C)c1 | inactive | inactive
27 | C=CCOCC(O)CS(=O)(=O)O (stereo not given) | inactive | inactive
28 | CCCCCCCCCCCCN(CCO)CCO | 60.9 µM (active) | 60.9 µM (active)

Row | SMILES | Potency [1] | Potency [2]
29 | CC(C)(C)c1ccc(OC(=O)c2ccccc2O)cc1 | inactive | inactive
30 | Cc1c(Cl)cccc1[N+](=O)[O-] | inactive | inactive
31 | C=CC(C)(CCC=C(C)C)OC(=O)CC(C)C (stereo not given) | inactive | inactive
32 | O=C(O)CCCc1ccccc1 | inactive | inactive
33 | CC(C)NCC(O)COc1ccc(CCOCC2CC2)cc1 (stereo not given) | inactive | inactive
34 | Cc1ccc2sc3cccc(C)c3c2c1 | inactive | inactive
35 | CC(C)(C)C(=O)c1ccccc1 | inactive | inactive
36 | O=C(O)c1ccccc1C(c1ccc(O)cc1)c1ccc(O)cc1 | inactive | inactive
37 | CC(=O)c1ccccc1N | inactive | inactive
38 | CCC(C)(Oc1ccc(C2(c3ccc(OC(C)(CC)C(=O)O)cc3)CCCCC2)cc1)C(=O)O (stereo not given) | inactive | inactive
39 | COc1cc(-c2nc(NC(=O)c3cc4cc(C)cc(C)c4n3CC(=O)O)sc2CCC2CCCCC2)c(OC)cc1Cl | 25 µM (active) | 25 µM (active)
40 | C[C@@H]1C[C@H]2O[C@@]3(O[C@@H]2C(C)(C)O)[C@H](O)[C@@]2(C)[C@@H]4CC[C@H]5C(C)(C)[C@@H](O[C@@H]6OC[C@@H](O)[C@H](O)[C@H]6O)CC[C@@]56C[C@@]46CC[C@]2(C)[C@@H]13 | inactive | inactive
41 | COc1cc(O)cc(O)c1 | inactive | inactive
42 | O=C1CCCN1CCO | inactive | inactive
43 | CCCCC(=O)OCC(=O)[C@H]1[C@H](C)C[C@H]2[C@@H]3C[C@H](F)C4=CC(=O)C=C[C@]4(C)[C@@]3(F)[C@@H](O)C[C@@]21C | inactive | inactive
44 | CCC(C)(CN(C)C)OC(=O)c1ccccc1 (stereo not given) | inactive | inactive
45 | CCC1(C)NC(=O)NC1=O (stereo not given) | inactive | inactive
46 | O=c1[nH]cnc2c1ncn2[C@H]1CC[C@@H](CO)O1 | inactive | inactive
47 | CC(C)SCc1ccco1 | inactive | inactive
48 | CCOC(=O)CC#N | inactive | inactive
49 | CCC(C(=O)OCCOCCN(CC)CC)c1ccccc1 (stereo not given) | inactive | inactive
50 | CCOC(=O)NNc1ccc(N(CC)CC(C)O)nn1 (stereo not given) | inactive | inactive
51 | C=CCCC | inactive | inactive
52 | IC(I)I | inactive | inactive
53 | Clc1ccc2c(Cl)ccnc2c1 | inactive | inactive
54 | CCCCC1(COC(=O)CCC(=O)O)C(=O)N(c2ccccc2)N(c2ccccc2)C1=O | inactive | inactive
55 | OCC#CCO | inactive | inactive
